MazEF act: MazEF (E. coli) toxin RNase activation | 350,000 tested, 0.32% active | activation, % at 20 µM | FAM/BHQ RNA-DNA oligo cleavage fluorescence, 5 h | P0AE70; in the data active = activation above about 50%
BoNT-F LC inh: blocks Botulinum neurotoxin F light chain protease; Multiplex microsphere protease cleavage assay, flow cytometry; inhibition, % at 10 µM; 360,000 tested, 0.22% active; AID 588497; in the data active = inhibition above about 35%, passing the limit was not always enough; inconclusive = no clear call, values can overlap the other calls; note: plate controls were buffer without enzyme for full effect and enzyme alone for no effect
BoNT A protease: BoNT A light chain protease inhibition; inhibition, % at 10 µM; 360,000 tested, 0.17% active; multiplex microsphere protease substrate cleavage, flow cytometry; note: plate controls were buffer without enzyme for full effect and enzyme alone for no effect
Anthrax LF inh2: inhibitors of Bacillus anthracis lethal factor protease; P15917; multiplex microsphere protease cleavage assay, LF; inhibition, % at 10 µM; 360,000 tested, 0.12% active; AID 588501; note: plate controls were buffer without enzyme for full effect and enzyme alone for no effect
Target sequence (P15917 whole entry, looked up): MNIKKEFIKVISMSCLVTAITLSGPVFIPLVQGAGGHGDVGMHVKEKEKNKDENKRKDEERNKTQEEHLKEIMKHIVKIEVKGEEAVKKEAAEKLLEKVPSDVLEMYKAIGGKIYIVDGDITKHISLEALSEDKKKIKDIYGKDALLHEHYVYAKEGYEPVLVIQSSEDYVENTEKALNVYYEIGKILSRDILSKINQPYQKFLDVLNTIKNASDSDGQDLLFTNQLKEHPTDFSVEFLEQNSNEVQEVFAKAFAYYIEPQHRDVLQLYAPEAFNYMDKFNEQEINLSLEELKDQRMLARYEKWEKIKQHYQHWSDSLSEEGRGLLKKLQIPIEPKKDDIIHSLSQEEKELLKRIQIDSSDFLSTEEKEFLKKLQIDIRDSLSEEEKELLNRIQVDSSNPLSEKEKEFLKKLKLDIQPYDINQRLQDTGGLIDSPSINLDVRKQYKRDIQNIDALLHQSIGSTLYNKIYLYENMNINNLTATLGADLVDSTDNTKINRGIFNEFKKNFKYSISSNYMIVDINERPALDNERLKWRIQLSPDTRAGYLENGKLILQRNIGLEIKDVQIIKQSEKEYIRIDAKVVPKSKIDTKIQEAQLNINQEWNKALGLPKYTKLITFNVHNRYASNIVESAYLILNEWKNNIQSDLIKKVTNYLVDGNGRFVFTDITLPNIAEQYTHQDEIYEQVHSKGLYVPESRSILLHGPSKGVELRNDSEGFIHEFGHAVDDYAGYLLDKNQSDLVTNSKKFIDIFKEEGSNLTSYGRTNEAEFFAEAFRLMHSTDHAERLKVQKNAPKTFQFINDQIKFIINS
Autofluor counter: counter-screen for toxin protease inhibitors: compound fluorescence; 360,000 tested, 3.1% active; AID 624483; fluorescence intensity (test concentration not listed); compound autofluorescence counterscreen, microsphere flow cytometry; stronger effect = higher value; in the data active = fluorescence intensity above about 16000; inconclusive = no clear call, values can overlap the other calls
Numbers without * were called inactive; ? = inconclusive; · = no result shown. In the library only some 3.6% were active in any assay of this set; here they are far more common. Cut-off read from the data, not from the text of the source, unless noted: active = inhibition above about 30%; inconclusive = no clear call, values can overlap the other calls; inactive = below that.

SMILES	MazEF act	BoNT-F LC inh	BoNT A protease	Anthrax LF inh2	Autofluor counter
CCOc1cc2c(cc1C=O)OC(C)C2 (centres undefined)	0.1	-5.6	-0.5	-2.7	3346
Cc1ccc2c(c1)[C@@H]1[C@H](CO2)[C@H](c2ccccc2)[C@]2(C)C(=O)N[C@H](C)C(=O)N12	-0.8	2.6	-0.1	-5.7	3480
Cn1ncc2c(N3CCN(c4ccccc4F)CC3)ncnc21	1.7	2.8	?	2.8	16585*
O=C(C(=O)N1CCN(Cc2ccc3c(c2)OCO3)CC1)c1c[nH]c2ccccc12	7.2	0.5	-0.1	-0.8	4509
Cc1ccc(C(O)c2ccncc2)cc1 (centres undefined)	2.2	9.3	8.2	-13.0	17116*
CCN(Cc1ccccc1)S(=O)(=O)c1ccc(S(=O)(=O)N2CCN(C)CC2)cc1	34.1	2.4	0.4	-2.0	8867
N#Cc1c(N)sc2c1CCCCCC2	0.2	-3.8	-1.5	-3.0	24025*
CCOc1cc(Br)ccc1S(=O)(=O)N1CCC(C(N)=O)CC1	1.6	-6.8	-0.5	-2.6	2587
CCOC(=O)COc1ccc2c(c1)C(=O)CC(C)(C)O2	-2.3	4.6	4.4	-4.2	21356*
O=C(Nc1ccccc1-c1ccccc1)C1CCCN(c2ncccn2)C1 (centres undefined)	-11.2	-2.0	-0.2	-2.5	16368*
COc1ccc(OC)c(S(=O)(=O)N2CCN(C(=O)CCc3ccccc3)CC2)c1	6.3	-4.2	2.5	1.4	4329
O=C(NC1CCCCC1)N1CCCC1	-0.3	1.3	0.9	-2.4	21923*
CC1CCCC/C1=N\NS(=O)(=O)c1ccc(Br)cc1 (centres undefined)	78.3*	6.1	1.4	-2.8	4031
Cc1ccc(N2CC(C(=O)NCCCn3ccnc3)CC2=O)cc1 (centres undefined)	-8.3	-2.8	-2.0	0.4	16950*
CC(=NNC(=S)N1CC2CCC(CC2)C1)c1ccccn1	6.1	60.2*	28.6	51.9*	2877
Cc1ccc(-c2ccc(CCC(=O)O)n2-c2cccc(O)c2)cc1	-0.4	-1.1	-0.1	-0.7	19713*
CC(=O)Nc1ccc2c(c1)C(=O)c1cccc(C(=O)O)c1-2	6.0	-0.3	0.0	1.7	3273
CNS(=O)(=O)c1cccc(C(=O)OCC(=O)c2c(N)n(Cc3ccccc3)c(=O)n(C)c2=O)c1	12.6	·	·	·	·
Cc1ccccc1-c1cccc([C@@H]2C[C@H]3C(CN2)CON3C)c1 (some centres undefined)	1.7	-11.7	-0.1	-7.4	3132
O=C(NCC1CCCO1)C1CCN(C(=O)c2ccc(Cl)cc2)CC1 (centres undefined)	4.4	-0.8	0.9	-11.4	9001
COC(=O)c1ccccc1NC(=O)c1cc(-c2ccco2)on1	-5.1	-1.5	0.3	-0.1	4529
Cc1nnc(-c2cnn(-c3ccccc3)c2N)n1Cc1ccncc1	0.5	-1.6	?	0.4	20279*
CC1CCCCC1NC(=O)C1CCN(S(=O)(=O)N2CCCCCC2)CC1 (centres undefined)	-1.0	11.2	9.9	-13.6	18939*
Cc1ccc([C@@H]2C[C@H]3[C@@H](CN2S(=O)(=O)c2ccc(C)cc2)C(=O)C[C@@H](c2ccc(Cl)cc2)N3S(=O)(=O)c2ccccc2C)cc1	-4.5	-6.4	-0.3	-5.0	3080
O=C(O)Cn1nc2ccccc2n1	3.2	-3.2	?	-3.5	22940*
SMILES	MazEF act	BoNT-F LC inh	BoNT A protease	Anthrax LF inh2	Autofluor counter
COc1cccc(C2CC(c3ccccc3OC)n3ncnc3N2)c1 (centres undefined)	7.6	5.0	-0.2	-5.0	5909
Cc1ccccc1-c1nc(CS(=O)(=O)CC(=O)NCCCN2CCCC2)c(C)o1	4.3	-12.5	-0.5	-3.2	5990
Cc1ccc2c(c1)N(CC(=O)NCCc1c[nH]c3ccccc13)C(=O)CO2	0.9	-2.4	-2.2	-2.8	23441*
COc1cccc(C2=NO[C@@H]3C(=O)N(c4ccc5c(c4)OCCO5)C(=O)[C@H]23)c1OC	-6.2	6.1	4.0	-0.4	20829*
O=C(CSc1nnc(SCc2cccc3ccccc23)s1)c1ccc2c(c1)OCO2	-5.0	3.0	5.6	0.4	19293*
COc1ccccc1C(=O)NCCCN1CCCC1=O	-3.5	6.6	5.2	-6.1	20201*
O=C(Nc1ccon1)c1cccc(S(=O)(=O)N2CCCCCC2)c1	4.2	7.8	0.9	-0.2	5537
O=C(O)CCNS(=O)(=O)c1ccc(Oc2ccccc2Cl)cc1	-8.9	-1.9	-1.6	-2.8	17172*
N#Cc1ccccc1C[C@H](N)C(=O)NC[C@H]1O[C@@H](n2cnc3c(N)ncnc32)[C@H](O)[C@@H]1O	·	-2.8	-0.4	-3.3	6102
c1ccc(Cc2nnc3sc(-c4ccncc4)nn23)cc1	1.2	-0.4	-0.8	-1.1	23785*
COc1cccc(CN(C)CCCn2cnc3c(SC)ncnc32)c1	5.0	7.5	0.0	-2.3	2861
CC(C)n1ncc2c(C(=O)NCCc3ccc(S(N)(=O)=O)cc3)cc(C3CC3)nc21	-10.4	·	·	·	·
COc1ccc(NC(=O)CSc2nnc(NC(=O)C3CC3)s2)cc1OC	0.8	?	4.9	4.8	?
Cc1cc(Cl)c2oc(C(=O)N(C)Cc3nccn3C)c(C)c2c1	8.1	2.2	0.9	-3.8	5039
CCCS(=O)(=O)N1CCN(C(=O)c2cccc(OC)c2)CC1	6.6	16.4	-1.4	-0.3	3563
CCOC(=O)C1=C(c2ccccc2)N=c2s/c(=C\c3ccco3)c(=O)n2C1c1cccs1 (centres undefined)	-7.1	-3.9	8.2	8.5	11119
CCOc1ccc(NC(=O)COC(=O)Cn2nc(C)c([N+](=O)[O-])c2C)cc1OCC	-3.1	-0.7	-0.1	-0.5	3554
COC(=O)c1ccc(NC(=O)c2ccccc2N(C)S(C)(=O)=O)cc1	5.1	4.0	0.3	-14.5	4104
C=CCn1c(SCc2c(C)noc2C)nc2sc3c(c2c1=O)CCCCC3	-7.0	-6.3	-1.7	-1.0	24051*
O=C(NCc1ccco1)C1CC(=O)N(CCc2ccccc2)C1 (centres undefined)	-0.6	-7.3	0.0	-4.0	3474
c1ccc(OCc2nn3c(-c4ccncc4)nnc3s2)cc1	-5.7	-4.7	-4.2	-1.0	21442*
CC1(C(=O)NS(=O)(=O)c2ccc(F)cc2F)CCN1C(=O)c1ccccc1CCc1ccccc1 (centres undefined)	·	0.9	-0.4	7.7	3891
COc1ccc(C(=O)O)cc1S(=O)(=O)N1CCSCC1	4.9	1.5	-0.7	-2.9	3527
CC(Oc1ccccc1)c1ccnc2nc(/N=C/N(C)C)nn12 (centres undefined)	-1.5	6.1	?	-1.7	21790*
CCOC(=O)CSc1nnc(-c2ccc(NS(=O)(=O)c3ccc(C)cc3)cc2)o1	-0.9	-1.2	0.0	-1.8	20276*
Cc1ccc(-c2nc(CS(=O)CC(=O)NCCCN3CCN(Cc4ccccc4)CC3)c(C)o2)cc1 (centres undefined)	-1.8	-1.7	-0.1	0.3	4535

Screening data deposited in PubChem by several laboratories.
